Source: PubChem BioAssay AID1159580 (chemical genetic matrix, 2015)
Among all 5,500 compounds or so, about 2,000 (36%) were called active. About 18% were inconclusive and are not listed. No stated cut-off is given here; in the data, active means normalized growth mostly below about 0.91 (no sharp cut-off); inconclusive means no clear call, values can overlap the other calls; inactive means mostly above about 0.92. The list shows a part of the results.

Test: chemical genetic growth profiling, strain panel (AID 1159580);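 further: tested at 20 µM; growth read once vehicle control cultures reached saturation at 30 °C; 1 = growth at the plate median or of vehicle wells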
Conditions: S. cerevisiae deletion strains, growth OD

Measured: normalized growth

CCCN(CCc1ccccc1)C1CCc2c(O)cccc2C1 (centres undefined)
inactive: locus YAL013W, strain DEP1, stronger effect = lower value 0.992 | locus YAL040C, strain CLN3, stronger effect = lower value 1.02 | locus YCL061C, strain MRC1 (second series), stronger effect = lower value 1 | locus YDR363W, strain ESC2, stronger effect = lower value 1.02 | locus YER002W, strain NOP16, stronger effect = lower value 1 | locus YGR229C, strain SMI1, stronger effect = lower value 0.988 | locus YJR075W, strain HOC1, stronger effect = lower value 1 | locus YMR263W, strain SAP30, stronger effect = lower value 1 | locus YMR307W, strain GAS1, stronger effect = lower value 0.997 | locus YNL153C, strain GIM3, stronger effect = lower value 0.957 | locus YNL175C, strain NOP13, stronger effect = lower value 1 | locus YNL224C, strain SQS1, stronger effect = lower value 1.01 | locus YOR083W, strain WHI5 (second series), stronger effect = lower value 1.02 | locus YPL055C, strain LGE1, stronger effect = lower value 0.973
